Here are results for 18 molecules from PubChem BioAssay (EPA / NIEHS).

Where “and” joins values, the source holds several entries; their conditions need not be identical. Equal entries are not always repeated. A structure can be active in one record and inactive in another. Calls of active or inactive are those of the source. Rule for the calls: active = hit-call score of the fitted dose curve at least 0.9, where 1 is the maximum; inactive = score below 0.9.

Cellular tumor antigen p53 (Homo sapiens), sequence (P04637 whole entry, looked up): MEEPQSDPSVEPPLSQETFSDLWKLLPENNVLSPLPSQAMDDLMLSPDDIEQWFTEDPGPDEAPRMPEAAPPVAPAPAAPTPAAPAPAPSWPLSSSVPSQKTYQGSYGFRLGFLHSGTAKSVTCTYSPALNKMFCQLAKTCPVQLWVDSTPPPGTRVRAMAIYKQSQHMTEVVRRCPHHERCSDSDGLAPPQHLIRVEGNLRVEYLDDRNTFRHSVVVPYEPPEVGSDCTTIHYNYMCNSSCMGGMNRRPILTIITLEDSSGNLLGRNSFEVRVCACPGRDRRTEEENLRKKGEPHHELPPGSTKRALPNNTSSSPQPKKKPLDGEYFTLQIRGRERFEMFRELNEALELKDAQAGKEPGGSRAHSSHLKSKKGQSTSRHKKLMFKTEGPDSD

This assay addresses Cellular tumor antigen p53 (Homo sapiens) (UniProt P04637). In words: ATG_p53_CIS: Attagene CIS-FACTORIAL HepG2 Assay for human p53 Transcription Factor (AID 2282994). To be noted: HepG2 p53 cis-element reporter, Attagene mRNA; actives raise or lower the signal. The essentials: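 HepG2 cells transiently transfected with cis-regulated multiple reporter transcription units, dosed 24 h. Reporter mRNA measured by RT-PCR, 6-FAM primer extension, HpaI digestion and capillary electrophoresis; bidirectional fit relative to DMSO.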
`CCCCC(CC)CN1C(=O)C2C3C=CC(C3)C2C1=O` (stereo not given): the outcome was inactive.

`O=C(O)C1(C(=O)Nc2ccc(Cl)cc2Cl)CC1`: the molecule was classed as inactive.

In the case of `COC(=O)c1ccccc1C(=O)O`, the molecule was classed as inactive.

In the case of `c1ccc(Nc2ccccc2)cc1`, the outcome was inactive.

Regarding `CCOC(=O)NCCOc1ccc(Oc2ccccc2)cc1`, the call was inactive.

A word on the AC50: it is the concentration at which the activity in the assay is half-maximal. With `CC(C)(c1ccc(O)cc1)c1ccc(O)cc1`, the AC50 is 86.2 µM (active) and 100 µM (active) and 133 µM (active); the molecule was called inactive.

In the case of `O=C(Nc1ccc([N+](=O)[O-])cc1Cl)c1cc(Cl)ccc1O`, the half-maximal activity concentration (AC50) was 700 nM (active).

For `COC(=O)c1cccc(C)c1S(=O)(=O)NC(=O)Nc1nc(OCC(F)(F)F)nc(N(C)C)n1`, the call was inactive.

For the molecule `CCCCOC(=O)[C@@H](C)Oc1ccc(Oc2ccc(C(F)(F)F)cn2)cc1`, the molecule was called inactive.

For `O=C(c1ccc(O)cc1O)c1ccc(O)cc1O`, the result was inactive.

In the case of `CC(C)(C)[C@@H](O)[C@@H](Cc1ccc(Cl)cc1)n1cncn1`, the molecule was called inactive.

Turning to `CCOC(=O)C(C)Oc1ccc(Oc2nc3ccc(Cl)cc3o2)cc1` (stereo not given), the molecule was classed as inactive.

On to `CCC(C)OC(=O)N1CCCCC1CCO` (stereo not given), for which the result was inactive.

With `CCN(Cc1c(F)cccc1Cl)c1c([N+](=O)[O-])cc(C(F)(F)F)cc1[N+](=O)[O-]`, the call was inactive.

As for `CC(C)CCCCCCc1ccc(O)cc1`, the half-maximal activity concentration (AC50) was 20.1 µM (active) and 20.3 µM (active); the molecule was called inactive.

As to `CCNc1nc(N)nc(Cl)n1`, the molecule was classed as inactive.

Consider `COC(=O)c1c(Cl)nn(C)c1S(=O)(=O)NC(=O)Nc1nc(OC)cc(OC)n1`, for which the call was inactive.

As to `C[C@]12C[C@H](O)[C@H]3[C@@H](CCC4=CC(=O)CC[C@@]43C)[C@@H]1CC[C@@H]2C(=O)CO`, the molecule was called inactive.
